MEX-5 binding – C. elegans MEX-5 TCR-2 RNA binding activity | MEX-5/FITC-TCR2 RNA binding, fluorescence polarization; stronger effect = lower value | activity score (negative = inhibition of binding), % at 10 µM | hit rate 0.38% among 300,000 | AID 1832;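 active means inhibition past about -25% in most replicates, and total fluorescence under double the plate's negative control median, limit read from the data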;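 further: 0% = DMSO and -100% = 5 µM competing unlabeled TCR2 RNA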
Target sequence (Q9XUB2 whole entry, looked up): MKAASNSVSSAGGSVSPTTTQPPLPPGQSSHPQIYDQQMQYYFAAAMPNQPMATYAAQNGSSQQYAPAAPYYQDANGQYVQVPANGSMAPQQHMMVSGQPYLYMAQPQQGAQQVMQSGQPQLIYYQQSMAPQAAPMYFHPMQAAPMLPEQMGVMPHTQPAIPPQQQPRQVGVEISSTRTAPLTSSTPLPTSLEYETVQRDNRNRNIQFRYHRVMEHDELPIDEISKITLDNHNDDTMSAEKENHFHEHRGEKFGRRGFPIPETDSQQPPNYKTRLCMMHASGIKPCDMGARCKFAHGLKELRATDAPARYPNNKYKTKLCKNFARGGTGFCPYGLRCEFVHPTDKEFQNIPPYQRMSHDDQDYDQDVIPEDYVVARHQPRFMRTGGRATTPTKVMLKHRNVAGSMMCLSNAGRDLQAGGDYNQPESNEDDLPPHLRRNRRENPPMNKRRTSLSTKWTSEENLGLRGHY
JMJD2C inh – blocks human GASC-1 demethylase activity; GST-JMJD2C(1-420) H3K9me3 demethylation, DELFIA europium; hit rate 0.069% among 330,000; inhibition, % at 2.35 µM;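 active means more than half of a compound's replicate wells show inhibition beyond 50%, single wells judged on their own value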;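 further: signal counts dimethyl H3K9 product captured on neutravidin plate; 0% = median of DMSO wells and 100% = 0.3 times that DMSO median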
m5-HT2A agonist – activates the mouse 5-HT2A serotonin receptor; CHO-K1 mHTR2A beta-arrestin complementation, luminescence; percent of 30 µM serotonin response; P35363; AID 624169; activation, % at 7.6 µM; hit rate 0.66% among 360,000;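 active means activation above a run cutoff, the mean activation of all tested compounds plus 3 SD, cut at about 14% in these data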;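 further: 0% = plate median of compound wells and 100% = 30 µM serotonin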
Granule exo inh – lytic granule exocytosis inhibition; TALL-104 LAMP-1 surface exposure, flow cytometry; cells stimulated with thapsigargin and PMA; inhibition, % at 10 µM; hit rate 0.66% among 360,000; AID 651702;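 active means inhibition above about 55%, limit read from the data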
VLA-4 inh – inhibition in a human VLA-4 binding assay | VLA-4 expressing cells, ligand binding flow cytometry | inhibition, % (about 7 µM as worked out from the volumes in the protocol) | hit rate 0.2% among 330,000 | AID 2557; in the data active means inhibition above about 50%
V-ATPase pH – yeast V-ATPase proton transport regulation by pHLuorin; S. cerevisiae, pHLuorin cytosolic pH fluorescence; response, % at 10 µM; hit rate 0.37% among 350,000; in the data active means response mostly above about 7.3%, no sharp cut-off; inactive means mostly below about 5.4%; further: actives read high
Exocytosis CP01 – lytic granule exocytosis inhibition | shares compounds with Granule exo inh | TALL-104 cells, LAMP-1 externalization, flow cytometry; stimulated with PMA plus thapsigargin | inhibition, % at 10 µM | hit rate 11% among 1,500 | AID 651954; in the data active means inhibition above about 60%;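 further: 0% = stimulated vehicle wells and 100% = unstimulated wells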
Numbers without * were called inactive. Only some compounds are listed: those with a hit (about 2.2% of all), similar ones and a draw of the others.

`O=C1CSc2ccc(S(=O)(=O)N3CCN(c4ccccc4)CC3)cc2N1` gave MEX-5 binding 3.0, JMJD2C inh -11.4, m5-HT2A agonist 0.1, Granule exo inh -0.1, VLA-4 inh 6.6 and V-ATPase pH 0.6.
Screening COC(=O)c1cc(S(=O)(=O)Nc2cc(OC)cc(OC)c2)cn1C returned MEX-5 binding 0.0, JMJD2C inh -8.2, m5-HT2A agonist 1.5, Granule exo inh -9.0, VLA-4 inh -2.7 and V-ATPase pH 2.0.
Screening CCc1ccc(CN(Cc2cccnc2)C(=O)/C=C/c2ccc(OC)cc2)cc1 returned MEX-5 binding 5.9, JMJD2C inh -3.8, m5-HT2A agonist 5.4, Granule exo inh 61.1*, VLA-4 inh -11.3, V-ATPase pH -2.1 and Exocytosis CP01 -13.8.
`CCc1ccc2nc(N(CCCN(C)C)C(=O)c3ccc(S(=O)(=O)N4CCCC4)cc3)sc2c1` gave MEX-5 binding -0.8, JMJD2C inh -5.3, m5-HT2A agonist -5.6, Granule exo inh 14.0, VLA-4 inh 5.7 and V-ATPase pH -6.8.
For COc1ccc(C(=O)/C=C2\C(=O)Nc3ccc(Br)cc32)cc1 the results were m5-HT2A agonist -0.5, Granule exo inh 82.4*, V-ATPase pH 3.8 and Exocytosis CP01 40.4.
For CCCCSc1nnc(CSc2ncccn2)n1C the results were MEX-5 binding 1.5, JMJD2C inh -0.6, m5-HT2A agonist 3.1, Granule exo inh -1.2, VLA-4 inh 9.4 and V-ATPase pH -4.0.
`O=C(CSc1nnc(-c2ccc(Cl)cc2)n1Cc1ccco1)Nc1ccc2c(c1)OCCO2` gave MEX-5 binding -0.5, JMJD2C inh 12.1, m5-HT2A agonist -4.1, Granule exo inh 1.4, VLA-4 inh -30.0 and V-ATPase pH 2.8.
`O=C(CCN1C(=O)c2ccccc2C1=O)NCc1ccco1` gave MEX-5 binding -0.5, JMJD2C inh -9.2, m5-HT2A agonist 1.1, Granule exo inh -1.6, VLA-4 inh -2.8 and V-ATPase pH -3.6.
For COCOCCn1cc(CN2CCS(=O)(=O)N(Cc3ccc(-c4ccc(Cl)c(Cl)c4)cc3)C(C(C)C)C2=O)nn1 (stereo not given) the results were m5-HT2A agonist 0.5, Granule exo inh 57.3*, V-ATPase pH 1.8 and Exocytosis CP01 33.3.
Screening Cc1cc(NC(=O)CCCS(=O)(=O)c2nc(-c3cccs3)cc(C(F)(F)F)n2)no1 returned MEX-5 binding 3.4, JMJD2C inh -4.8, m5-HT2A agonist 2.2, Granule exo inh 60.8*, VLA-4 inh 23.2, V-ATPase pH -5.3 and Exocytosis CP01 17.5.
`CCOC(=O)N1CCN(S(=O)(=O)c2ccc(C(=O)Nc3nc4ccccc4s3)cc2)CC1` gave MEX-5 binding -0.3, JMJD2C inh 3.8, m5-HT2A agonist 8.4, Granule exo inh 100.1*, VLA-4 inh -6.7, V-ATPase pH -4.0 and Exocytosis CP01 -10.2.
For O=C(CCNC(=O)c1ccc(Cl)cc1)NNC(=O)c1ccc(F)cc1 the results were m5-HT2A agonist -2.0, Granule exo inh -0.2 and V-ATPase pH -2.7.
Screening CCN(Cc1ccccc1OC)CC1CCCN(CCc2cccc(OC)c2)C1 (stereo not given) returned MEX-5 binding -1.6, JMJD2C inh -8.7, m5-HT2A agonist -4.5, Granule exo inh 63.0*, VLA-4 inh 0.7, V-ATPase pH -1.6 and Exocytosis CP01 -10.7.
`Cc1cc(N2CCN(c3ncccn3)CC2)nc2c(C)cccc12` gave MEX-5 binding 0.2, JMJD2C inh 6.9, m5-HT2A agonist -0.1, Granule exo inh 71.8*, VLA-4 inh 2.7, V-ATPase pH 1.9 and Exocytosis CP01 -14.4.
CCCOc1ccccc1/C=C(\C#N)C(=O)Nc1cccc(C)n1 was read as MEX-5 binding 1.2, JMJD2C inh 6.5, m5-HT2A agonist 7.1, Granule exo inh 2.1, VLA-4 inh 6.1 and V-ATPase pH -4.2.
`CCC1C(=O)C(CC)C(c2ccccc2)NC1c1ccccc1` (stereo not given) gave MEX-5 binding -0.4, JMJD2C inh 23.2, m5-HT2A agonist -3.5, Granule exo inh 60.6*, VLA-4 inh -3.4, V-ATPase pH 0.8 and Exocytosis CP01 -5.1.
Cc1ccc(-c2nn(-c3ccccc3)cc2CN(Cc2ccccc2)C(=O)c2ccco2)o1 was read as MEX-5 binding 2.3, JMJD2C inh -2.1, m5-HT2A agonist -3.2, Granule exo inh 107.7*, VLA-4 inh -14.1, V-ATPase pH 1.4 and Exocytosis CP01 103.9*.
Screening O=C(NNC(=O)c1ccccc1F)c1ccco1 returned MEX-5 binding -3.7, JMJD2C inh 0.3, m5-HT2A agonist -1.1, Granule exo inh -3.8, VLA-4 inh -8.1 and V-ATPase pH -0.1.
CC(C)C[C@@H](CNCC(=O)[C@H](CC(C)C)NC(=O)c1[nH]cnc1C(=O)N[C@@H](C)CN)NC(=O)c1nc[nH]c1C(=O)N[C@@H](CC(=O)O)C(=O)O was read as m5-HT2A agonist 2.7, Granule exo inh -1.1 and V-ATPase pH -1.5.
For CCOC(=O)C1CCN(Cc2cc(Cl)c3ccccc3c2O)CC1 the results were MEX-5 binding 0.1, JMJD2C inh 0.1, m5-HT2A agonist 7.3, Granule exo inh 78.5*, VLA-4 inh -2.9, V-ATPase pH -3.0 and Exocytosis CP01 -0.2.
`COC(=O)CCS(=O)(=O)c1nc(-c2ccccc2)cc(C(F)(F)F)n1` gave MEX-5 binding 2.8, JMJD2C inh 1.5, m5-HT2A agonist 3.2, Granule exo inh 86.9*, VLA-4 inh 27.9, V-ATPase pH 0.1 and Exocytosis CP01 20.1.
For COc1cc(Cl)cc(CN2CCC(CCC(=O)NC3CC3)CC2)c1OC the results were MEX-5 binding -1.8, JMJD2C inh -4.9, m5-HT2A agonist -0.3, Granule exo inh -5.4, VLA-4 inh 12.1 and V-ATPase pH -0.3.
Screening COc1cc(OC)cc(C(=O)NCCNc2nc3cc(C)cc(C)c3cc2C#N)c1 returned MEX-5 binding -3.5, JMJD2C inh -17.1, m5-HT2A agonist 3.6, Granule exo inh 61.3*, VLA-4 inh -3.4, V-ATPase pH 6.1 and Exocytosis CP01 -9.7.
`COc1ccc(Cl)cc1NC(=O)CN(C)C1CCCCC1` gave MEX-5 binding 2.1, JMJD2C inh 9.7, m5-HT2A agonist -4.2, Granule exo inh 0.4, VLA-4 inh -3.9 and V-ATPase pH 3.4.
Screening COc1cccc(CN(C)C(=O)c2ccc(Oc3ccccc3)cc2)c1OC returned MEX-5 binding 2.6, JMJD2C inh 7.4, m5-HT2A agonist -0.4, Granule exo inh 72.6*, VLA-4 inh -0.4, V-ATPase pH -3.1 and Exocytosis CP01 26.9.
`Cc1ccc(Cc2c(-c3ccco3)nc3c4ccccc4ccn23)cc1` gave m5-HT2A agonist -5.0, Granule exo inh 58.1* and Exocytosis CP01 0.5.
For CN(CC1CCN(CCc2cccc(C(F)(F)F)c2)CC1)C(=O)c1ccccc1 the results were MEX-5 binding 1.6, JMJD2C inh 44.6, m5-HT2A agonist 9.8, Granule exo inh 56.1*, VLA-4 inh -0.5, V-ATPase pH 0.2 and Exocytosis CP01 -12.1.

Assay outcomes as filed in PubChem.
